# Measured values as given in PubChem BioAssay (NCI).
# Compounds without any hit were thinned out: in the full panel of roughly 83,000, 20% have a hit.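 Assay: single dose, 48 h. Readout: percent growth (0 = no net growth; negative = cell death). Active: <10.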 A number with no mark means an inactive call. The source made the active and inactive calls.
# What was measured:
# Assay in all cases: NCI-60 one-dose screen, 48 h (100 = growth as untreated, 0 = no growth, -100 = all killed)
# Settings in all cases: 10 µM
# SR leukemia = tested on: SR leukemia
# RPMI-8226 leukemia = tested on: RPMI-8226 leukemia
# OVCAR-8 ovarian = tested on: OVCAR-8 ovarian
# OVCAR-5 ovarian = tested on: OVCAR-5 ovarian
# OVCAR-4 ovarian = tested on: OVCAR-4 ovarian
# SK-OV-3 ovarian = tested on: SK-OV-3 ovarian
# IGROV1 ovarian = tested on: IGROV1 ovarian
# OVCAR-3 ovarian = tested on: OVCAR-3 ovarian
# HS 578T breast = tested on: HS 578T breast
# NCI/ADR-RES ovarian = tested on: NCI/ADR-RES ovarian
Structure (SMILES),growth (SR leukemia),growth (RPMI-8226 leukemia),growth (OVCAR-8 ovarian),growth (OVCAR-5 ovarian),growth (OVCAR-4 ovarian) [%],growth (SK-OV-3 ovarian),growth (IGROV1 ovarian),growth (OVCAR-3 ovarian),growth (HS 578T breast),growth (NCI/ADR-RES ovarian)
CS(=O)(=O)c1nccc(-c2c(-c3cccc(O)c3)nc3sccn23)n1,72.4%,91.5%,94.9%,99.3%,78.2,95.6%,117%,97%,93%,101%
O=C1/C(=C/c2ccc3c(c2)OCO3)SC(=S)N1C1c2ccccc2Oc2ccccc21,84.1%,106%,98.9%,96.5%,102,107%,90.6%,98.1%,90.9%,95.4%
O=C(CI)OCC(COC(=O)CI)OC(=O)CI,-12.9% (active),50.9%,97.9%,104%,64,119%,-57.1% (active),72.2%,97.4%,95.6%
CS(=O)(=O)c1nccc(-c2c(-c3cccc(OCc4ccccc4)c3)nc3sccn23)n1,37.9%,81.6%,92.7%,89.2%,73.8,72.8%,58.4%,89.4%,79.1%,90.7%
Cc1ccc(-c2c3c(N)nc(-c4cccnc4)nc3nc3c2c(C)nn3-c2ccccc2)cc1,82.5%,81.2%,82%,90.8%,50.8,66.2%,103%,104%,72%,90.3%
CC(CN(C)C)Oc1ccc(OC(C)CN(C)C)c2c1C(=O)c1ccccc1C2=O (stereo not given),20.7%,41.4%,30.1%,63.6%,72,45.1%,37.3%,55%,70%,94.5%
COc1cc2cc(Oc3ccc(NC(=O)c4cc(C(F)(F)F)cc(C(F)(F)F)c4)cc3)c(C)nc2cc1OC,52.8%,17.7%,48.2%,67.7%,52.4,44.5%,43.9%,15.2%,73.1%,46.3%
COc1ccc2c(c1)OC(N)=C(C#N)C2c1cc(OC)c(OC)c(OC)c1 (stereo not given),4.02% (active),11.6%,14.6%,39.3%,39.8,50%,7.64% (active),-39.8% (active),25.3%,-24.3% (active)
COc1ccc(/C=C2\CCCC3C2=Nc2ccccc2NC3c2ccc(OC)cc2)cc1 (stereo not given),53.9%,25.7%,85.1%,127%,77.5,89.3%,96.6%,86.8%,87.6%,86.2%
OCC1OC(n2cnc3c(NCc4ccco4)ncnc32)C(O)C1O (stereo not given),5.19% (active),50.8%,0.871% (active),28.8%,23,-2.77% (active),-3.86% (active),-41.7% (active),11.5%,12.7%
COc1cc(C(=O)N2CCN(c3cc4c(cc3F)c(=O)c(C(=O)NO)cn4C3CC3)CC2)cc(OC)c1OC,95%,85.2%,106%,98.1%,101,103%,110%,108%,105%,100%
CC(=O)Nc1ccc(CC[C@H]2CCC/C=C/[C@@H]3C[C@H](O)C[C@H]3[C@H](O)/C=C/C(=O)O2)cc1,3.92% (active),3.69% (active),0.483% (active),23%,18.4,29.8%,20.3%,6.39% (active),34.9%,18.7%
COc1ccc(-c2n[nH]nc2-c2cc(OC)c3c(c2OC)OCO3)cc1,10.8%,25.1%,43%,44.2%,51.8,52.7%,45.3%,-11.5% (active),-5.63% (active),2.06% (active)
CCOC(=O)c1cc(C(=O)c2cc(OC)c(OC)c(OC)c2)n2ncc3ccccc3c12,23.1%,81.9%,78.5%,99.3%,83.8,83.4%,75.9%,47%,85.5%,63.6%
COc1cc(/C=C/c2cc(/C=C/c3ccc(O)c(OC)c3)nc(N)n2)ccc1O,-7.94% (active),2.88% (active),9.33% (active),5.83% (active),18.3,-17.4% (active),3.42% (active),-7.57% (active),-0.999% (active),39.3%
O=C(Nc1ccc(OS(=O)(=O)c2ccccc2)cc1)C1CCCCC1,47.2%,76.4%,94.6%,100%,102,95.6%,106%,95%,103%,88.3%
COc1cc(C(=O)n2nc(-c3cc(OC)c(OC)c(OC)c3)nc2N)cc(OC)c1OC,73.5%,92.4%,102%,97%,94.5,87.5%,105%,101%,103%,99.2%
CCN1CC(CCN2CCOCC2)C(C(c2ccccc2)c2ccccc2)C1=O (stereo not given),94%,113%,99.9%,110%,113,115%,127%,112%,104%,98.8%
CN(C)CCCN1c2ccccc2CCc2ccc(Cl)cc21,49.2%,47.8%,77.1%,77.5%,53.1,82.4%,59.3%,72.3%,68.7%,59.5%
Cc1cc(SC#N)cc(C(C)(C)C)c1O,86%,96.6%,99.9%,88.4%,96.1,93.1%,100%,95%,110%,104%
Cc1ccc(/C=C2/C(=O)N(C)c3ccc(S(=O)(=O)Nc4ccc(C(C)(C)C)cc4)cc32)s1,57.9%,55.6%,41.3%,73%,44.4,89.6%,70.8%,88.3%,88.7%,55.8%
COc1ccc(CCN2CCC(Nc3nc4ccccc4n3Cc3ccc(F)cc3)CC2)cc1,-54.6% (active),-20.2% (active),-40.4% (active),34.5%,22.4,44%,41.2%,28.3%,-40.2% (active),37.7%
CC[C@@H](C(=O)[C@@H](C)[C@@H](O)[C@H](C)[C@@H]1O[C@@H]([C@@H](CC)C(=O)O)CC[C@@H]1C)C1O[C@]2(C=CC(=O)[C@]3(CC[C@@](C)([C@H]4CC[C@](O)(CC)[C@H](C)O4)O3)O2)[C@H](C)C[C@@H]1C (stereo not given in full),31.3%,4.99% (active),44.4%,56.1%,47.7,69.1%,48.4%,27.2%,30.6%,40%
CS(=O)(=O)c1nccc(-c2c(-c3cccc(OCc4ccc(F)cc4)c3)nc3sccn23)n1,38.6%,71.7%,86.3%,102%,65.1,60.7%,49.7%,88.3%,73.4%,89.4%
